Results published in PubChem BioAssay AID1159580 (chemical genetic matrix, 2015).
Out of some 5,500 compounds screened, about 2,000 (36%) were called active. Roughly 18% stayed inconclusive and do not appear here. The list shows a part of the results. Unmarked numbers belong to inactive results. No stated cut-off is given here; in the data, active means normalized growth mostly below about 0.91 (no sharp cut-off); inconclusive means no clear call, values can overlap the other calls; inactive means mostly above about 0.92.

Assay: chemical genetic growth profiling, strain panel (AID 1159580);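 further: tested at 20 µM; growth read once vehicle control cultures reached saturation at 30 °C; 1 = growth at the plate median or of vehicle wells; lower values mean less growth of the strain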
Settings: S. cerevisiae deletion strains, growth OD

## CC(=O)c1c(O)c(C)c(O)c2c1OC1=CC(=O)C(C(C)=O)C(=O)C12C (stereo not drawn)
Locus YJR043C, strain POL32, active compounds read low
  normalized growth: 1.01
Locus YJR066W, strain TOR1, active compounds read low
  normalized growth: 0.465 (active)
Locus YKL009W, strain mrt4, active compounds read low
  normalized growth: 0.387 (active)
Locus YKL068W, active compounds read low
  normalized growth: 1.01
Locus YKL085W, strain MDH1 (second series), active compounds read low
  normalized growth: 0.275 (active)
Locus YKL085W, strain MDH1, active compounds read low
  normalized growth: 0.275 (active)
Locus YKL160W, strain elf1, active compounds read low
  normalized growth: 0.977
Locus YKL190W, strain CNB1, active compounds read low
  normalized growth: 1.01
Locus YKR001C, strain vps1, active compounds read low
  normalized growth: 0.813 (active)
Locus YKR026C, strain gcn3, active compounds read low
  normalized growth: 0.938
Locus YKR091W, strain srl3, active compounds read low
  normalized growth: 0.942
Locus YLL001W, strain dnm1, active compounds read low
  normalized growth: 0.933
Locus YLL026W, active compounds read low
  normalized growth: 0.925 (active)
Locus YLL041C, strain sdh2, active compounds read low
  normalized growth: 0.936
Locus YLR027C, strain aat2, active compounds read low
  normalized growth: 0.796 (active)
Locus YLR039C, strain RIC1, active compounds read low
  normalized growth: 1.01
Locus YLR058C, strain SHM2, active compounds read low
  normalized growth: 1.01
Locus YLR102C, strain apc9, active compounds read low
  normalized growth: 0.99
Locus YLR113W, strain HOG1, active compounds read low
  normalized growth: 0.186 (active)
Locus YLR221C, strain rsa3, active compounds read low
  normalized growth: 0.781 (active)
Locus YLR258W, strain gsy2, active compounds read low
  normalized growth: 0.889 (active)
Locus YLR262C, strain YPT6 (second series), active compounds read low
  normalized growth: 0.723 (active)
Locus YLR262C, strain YPT6, active compounds read low
  normalized growth: 1.03
Locus YLR268W, strain sec22, active compounds read low
  normalized growth: 0.932
Locus YLR320W, strain mms22, active compounds read low
  normalized growth: 0.907
Locus YLR330W, strain CHS5, active compounds read low
  normalized growth: 1.01
Locus YLR342W, strain FKS1 (second series), active compounds read low
  normalized growth: 0.946
Locus YLR342W, strain FKS1, active compounds read low
  normalized growth: 0.93
Locus YLR357W, strain rsc2, active compounds read low
  normalized growth: 0.886
Locus YLR370C, strain arc18, active compounds read low
  normalized growth: 0.9 (active)
Locus YLR371W, strain rom2, active compounds read low
  normalized growth: 0.998
Locus YLR384C, strain iki3, active compounds read low
  normalized growth: 0.957
Locus YLR418C, strain cdc73, active compounds read low
  normalized growth: 0.694 (active)
Locus YML016C, strain PPZ1, active compounds read low
  normalized growth: 1.01
Locus YML032C, strain rad52, active compounds read low
  normalized growth: 0.953
Locus YML120C, strain ndi1, active compounds read low
  normalized growth: 0.439 (active)
Locus YML124C, strain tub3, active compounds read low
  normalized growth: 0.96
Locus YMR058W, strain fet3, active compounds read low
  normalized growth: 0.834 (active)
Locus YMR078C, strain ctf18, active compounds read low
  normalized growth: 0.976
Locus YMR125W, strain sto1, active compounds read low
  normalized growth: 0.875 (active)
Locus YMR129W, active compounds read low
  normalized growth: 0.911 (active)
Locus YMR205C, strain PFK2, active compounds read low
  normalized growth: 0.759 (active)
Locus YMR223W, strain ubp8, active compounds read low
  normalized growth: 0.958
Locus YMR231W, strain pep5, active compounds read low
  normalized growth: 0.169 (active)
Locus YMR263W, strain SAP30, active compounds read low
  normalized growth: 1.01
Locus YMR307W, strain GAS1, active compounds read low
  normalized growth: 0.956
Locus YNL067W, strain RPL9B, active compounds read low
  normalized growth: 1.02
Locus YNL071W, strain lat1, active compounds read low
  normalized growth: 0.907 (active)
Locus YNL153C, strain GIM3, active compounds read low
  normalized growth: 1.01
Locus YNL183C, strain NPR1, active compounds read low
  normalized growth: 0.693 (active)
Locus YNL209W, strain ssb2, active compounds read low
  normalized growth: 0.924 (active)
Locus YNL233W, strain BNI4, active compounds read low
  normalized growth: 1.03
Locus YNL248C, strain rpa49, active compounds read low
  normalized growth: 0.925
Locus YNL250W, strain rad50, active compounds read low
  normalized growth: 0.328 (active)
Locus YNL271C, strain bni1, active compounds read low
  normalized growth: 0.773 (active)
Locus YNL298W, strain CLA4, active compounds read low
  normalized growth: 0.332 (active)
Locus YNL307C, strain MCK1, active compounds read low
  normalized growth: 0.971
Locus YNL322C, strain KRE1 (second series), active compounds read low
  normalized growth: 0.83 (active)
Locus YNR049C, strain mso1, active compounds read low
  normalized growth: 0.962
Locus YNR052C, strain pop2, active compounds read low
  normalized growth: 0.876 (active)
Locus YOL012C, strain htz1
  normalized growth: 1.07
Locus YOL147C, strain pex11, active compounds read low
  normalized growth: 0.968
Locus YOR001W, strain rrp6, active compounds read low
  normalized growth: 0.672 (active)
Locus YOR061W, strain CKA2, active compounds read low
  normalized growth: 1.02
Locus YOR069W, strain VPS5, active compounds read low
  normalized growth: 1.01
Locus YOR070C, strain gyp1, active compounds read low
  normalized growth: 0.966
Locus YOR080W, strain dia2, active compounds read low
  normalized growth: 0.975
Locus YOR083W, strain WHI5, active compounds read low
  normalized growth: 0.859 (active)
Locus YOR106W, strain vam3, active compounds read low
  normalized growth: 0.254 (active)
Locus YOR136W, strain idh2, active compounds read low
  normalized growth: 0.976
Locus YOR144C, strain elg1, active compounds read low
  normalized growth: 0.898 (active)
Locus YOR184W, strain ser1, active compounds read low
  normalized growth: 0.723 (active)
Locus YOR231W, strain MKK1, active compounds read low
  normalized growth: 0.127 (active)
Locus YOR265W, strain rbl2, active compounds read low
  normalized growth: 0.928 (active)
Locus YOR270C, strain vph1, active compounds read low
  normalized growth: 1.08
Locus YOR290C, strain snf2, active compounds read low
  normalized growth: 0.644 (active)
Locus YOR316C, strain cot1, active compounds read low
  normalized growth: 0.989
Locus YPL051W, strain arl3, active compounds read low
  normalized growth: 0.938
Locus YPL055C, strain LGE1, active compounds read low
  normalized growth: 0.999
Locus YPL078C, strain atp4, active compounds read low
  normalized growth: 0.873 (active)
Locus YPL106C, strain sse1, active compounds read low
  normalized growth: 0.86
Locus YPL240C, strain hsp82, active compounds read low
  normalized growth: 0.894 (active)
Locus YPL256C, strain CLN2, active compounds read low
  normalized growth: 0.189 (active)
Locus YPR119W, strain clb2, active compounds read low
  normalized growth: 0.964
Locus YPR141C, strain kar3, active compounds read low
  normalized growth: 0.888 (active)
Locus YPR163C, strain tif3, active compounds read low
  normalized growth: 0.968
Locus YPR167C, strain met16, active compounds read low
  normalized growth: 0.944
Strain wtn01, active compounds read low
  normalized growth: 0.841 (active)
